Results published in PubChem BioAssay AID1159580 (chemical genetic matrix, 2015).
Out of some 5,500 compounds screened, about 2,000 (36%) were called active. Roughly 18% stayed inconclusive and do not appear here. Rule as the data show it: active = normalized growth mostly below about 0.91 (no sharp cut-off); inconclusive = no clear call, values can overlap the other calls; inactive = mostly above about 0.92. This is one part of the list.

Experiment: chemical genetic growth profiling, strain panel (AID 1159580);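 also: tested at 20 µM; growth read once vehicle control cultures reached saturation at 30 °C; 1 = growth at the plate median or of vehicle wells; lower values mean less growth of the strain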
Conditions: growth OD

Measured: normalized growth

CC1=C(/C=C/C(C)=C/C=C/C(C)=C/CO)C(C)(C)CCC1
inactive: S. cerevisiae deletion strains, locus YJR043C, strain POL32, hits give low values 0.985 | S. cerevisiae deletion strains, locus YJR066W, strain TOR1, hits give low values 0.94 | S. cerevisiae deletion strains, locus YKL009W, strain mrt4, hits give low values 0.993 | S. cerevisiae deletion strains, locus YKL068W, hits give low values 0.997 | S. cerevisiae deletion strains, locus YKL085W, strain MDH1 (second series), hits give low values 0.972 | S. cerevisiae deletion strains, locus YKL085W, strain MDH1, hits give low values 0.972 | S. cerevisiae deletion strains, locus YKL160W, strain elf1, hits give low values 1.04 | S. cerevisiae deletion strains, locus YKL190W, strain CNB1, hits give low values 0.991 | S. cerevisiae deletion strains, locus YKR001C, strain vps1, hits give low values 0.984 | S. cerevisiae deletion strains, locus YKR026C, strain gcn3, hits give low values 1.02 | S. cerevisiae deletion strains, locus YKR091W, strain srl3, hits give low values 1.01 | S. cerevisiae deletion strains, locus YLL001W, strain dnm1, hits give low values 0.975 | S. cerevisiae deletion strains, locus YLL026W, hits give low values 1.03 | S. cerevisiae deletion strains, locus YLL041C, strain sdh2, hits give low values 0.99 | S. cerevisiae deletion strains, locus YLR027C, strain aat2, hits give low values 1.01 | S. cerevisiae deletion strains, locus YLR039C, strain RIC1, hits give low values 1.01 | S. cerevisiae deletion strains, locus YLR058C, strain SHM2, hits give low values 0.976 | S. cerevisiae deletion strains, locus YLR102C, strain apc9, hits give low values 1 | S. cerevisiae deletion strains, locus YLR113W, strain HOG1, hits give low values 1 | S. cerevisiae deletion strains, locus YLR221C, strain rsa3, hits give low values 0.973 | S. cerevisiae deletion strains, locus YLR258W, strain gsy2, hits give low values 1.03 | S. cerevisiae deletion strains, locus YLR262C, strain YPT6 (second series), hits give low values 0.972 | S. cerevisiae deletion strains, locus YLR262C, strain YPT6, hits give low values 0.934 | S. cerevisiae deletion strains, locus YLR268W, strain sec22, hits give low values 1 | S. cerevisiae deletion strains, locus YLR320W, strain mms22, hits give low values 0.972 | S. cerevisiae deletion strains, locus YLR330W, strain CHS5, hits give low values 1 | S. cerevisiae deletion strains, locus YLR342W, strain FKS1 (second series), hits give low values 1.1 | S. cerevisiae deletion strains, locus YLR342W, strain FKS1, hits give low values 1.03 | S. cerevisiae deletion strains, locus YLR357W, strain rsc2, hits give low values 1.01 | S. cerevisiae deletion strains, locus YLR370C, strain arc18, hits give low values 1.01 | S. cerevisiae deletion strains, locus YLR371W, strain rom2, hits give low values 1.02 | S. cerevisiae deletion strains, locus YLR384C, strain iki3, hits give low values 1.01 | S. cerevisiae deletion strains, locus YLR418C, strain cdc73, hits give low values 0.965 | S. cerevisiae deletion strains, locus YML016C, strain PPZ1, hits give low values 0.998 | S. cerevisiae deletion strains, locus YML032C, strain rad52, hits give low values 1.01 | S. cerevisiae deletion strains, locus YML120C, strain ndi1, hits give low values 1 | S. cerevisiae deletion strains, locus YML124C, strain tub3, hits give low values 0.996 | S. cerevisiae deletion strains, locus YMR058W, strain fet3, hits give low values 0.998 | S. cerevisiae deletion strains, locus YMR078C, strain ctf18, hits give low values 1 | S. cerevisiae deletion strains, locus YMR125W, strain sto1, hits give low values 1.02 | S. cerevisiae deletion strains, locus YMR129W, hits give low values 1.02 | S. cerevisiae deletion strains, locus YMR205C, strain PFK2, hits give low values 0.96 | S. cerevisiae deletion strains, locus YMR223W, strain ubp8, hits give low values 0.998 | S. cerevisiae deletion strains, locus YMR231W, strain pep5, hits give low values 0.997 | S. cerevisiae deletion strains, locus YMR307W, strain GAS1, hits give low values 0.982 | S. cerevisiae deletion strains, locus YNL067W, strain RPL9B, hits give low values 0.962 | S. cerevisiae deletion strains, locus YNL071W, strain lat1, hits give low values 1.03 | S. cerevisiae deletion strains, locus YNL183C, strain NPR1, hits give low values 0.938 | S. cerevisiae deletion strains, locus YNL209W, strain ssb2, hits give low values 1.02 | S. cerevisiae deletion strains, locus YNL233W, strain BNI4, hits give low values 0.974 | S. cerevisiae deletion strains, locus YNL248C, strain rpa49, hits give low values 1.09 | S. cerevisiae deletion strains, locus YNL250W, strain rad50, hits give low values 0.982 | S. cerevisiae deletion strains, locus YNL271C, strain bni1, hits give low values 1.01 | S. cerevisiae deletion strains, locus YNL298W, strain CLA4, hits give low values 1.01 | S. cerevisiae deletion strains, locus YNL307C, strain MCK1, hits give low values 1.01 | S. cerevisiae deletion strains, locus YNL322C, strain KRE1 (second series), hits give low values 1.05 | S. cerevisiae deletion strains, locus YNR049C, strain mso1, hits give low values 1.01 | S. cerevisiae deletion strains, locus YNR052C, strain pop2, hits give low values 1.01 | S. cerevisiae deletion strains, locus YOL006C, strain TOP1, hits give low values 0.929 | S. cerevisiae deletion strains, locus YOL012C, strain htz1 0.793 | S. cerevisiae deletion strains, locus YOL147C, strain pex11, hits give low values 0.994 | S. cerevisiae deletion strains, locus YOR001W, strain rrp6, hits give low values 0.983 | S. cerevisiae deletion strains, locus YOR061W, strain CKA2, hits give low values 0.961 | S. cerevisiae deletion strains, locus YOR069W, strain VPS5, hits give low values 1.01 | S. cerevisiae deletion strains, locus YOR070C, strain gyp1, hits give low values 1 | S. cerevisiae deletion strains, locus YOR080W, strain dia2, hits give low values 1.01 | S. cerevisiae deletion strains, locus YOR083W, strain WHI5, hits give low values 0.988 | S. cerevisiae deletion strains, locus YOR106W, strain vam3, hits give low values 1 | S. cerevisiae deletion strains, locus YOR136W, strain idh2, hits give low values 0.992 | S. cerevisiae deletion strains, locus YOR144C, strain elg1, hits give low values 1 | S. cerevisiae deletion strains, locus YOR184W, strain ser1, hits give low values 1.01 | S. cerevisiae deletion strains, locus YOR231W, strain MKK1, hits give low values 0.988 | S. cerevisiae deletion strains, locus YOR265W, strain rbl2, hits give low values 1 | S. cerevisiae deletion strains, locus YOR270C, strain vph1, hits give low values 0.848 | S. cerevisiae deletion strains, locus YOR290C, strain snf2, hits give low values 1.05 | S. cerevisiae deletion strains, locus YOR316C, strain cot1, hits give low values 1 | S. cerevisiae deletion strains, locus YPL051W, strain arl3, hits give low values 1.04 | S. cerevisiae deletion strains, locus YPL055C, strain LGE1, hits give low values 0.873 | S. cerevisiae deletion strains, locus YPL078C, strain atp4, hits give low values 1.02 | S. cerevisiae deletion strains, locus YPL106C, strain sse1, hits give low values 1.13 | S. cerevisiae deletion strains, locus YPL240C, strain hsp82, hits give low values 1.01 | S. cerevisiae deletion strains, locus YPL256C, strain CLN2, hits give low values 1.04 | S. cerevisiae deletion strains, locus YPR119W, strain clb2, hits give low values 1 | S. cerevisiae deletion strains, locus YPR141C, strain kar3, hits give low values 0.997 | S. cerevisiae deletion strains, locus YPR163C, strain tif3, hits give low values 0.998 | S. cerevisiae deletion strains, locus YPR167C, strain met16, hits give low values 1 | S. cerevisiae deletion strains, strain wtn01, hits give low values 1.03 | S. cerevisiae strains, strain wild type, hits give low values 0.979
